Consider 19 molecules from publication PMC12529666, “Dysregulation of AGO2-miRNA dynamics underlies the AGO2-associated Lessel–Kreienkamp syndrome”.

Numbering of substitutions follows the chain as printed.

The chains are these.
B1: GCGCCTCA (ssRNA)
RNA 1: GAGUUCUACAGUCCGACGAUCCCAACGCGCCUCACACCUGGAAUUCUCGGGUGCCAA
RNA 2: UGGAGUGUGACAAUGGUGUUUG
DNA 1: GATCGTCGGACTGTAGAACTC
DNA 2: TTGGCACCCGAGAATTCCA
modifications: constant regions annealed to DNA blockers; guide miR-122 5' phosphate
B2: GTGCTCTG (ssRNA)
RNA 1: B1 RNA 1 with C28U, C31U, U32C, C33U, A34G
RNA 2: UGGAGUGUGACAAUGGUGUUUG
DNA 1: GATCGTCGGACTGTAGAACTC
DNA 2: TTGGCACCCGAGAATTCCA
modifications: constant regions annealed to DNA blockers; guide miR-122 5' phosphate
B3: ACGTTCCA (ssRNA)
RNA 1: B1 RNA 1 with G27A, C30U, C31U, U32C
RNA 2: UGGAGUGUGACAAUGGUGUUUG
DNA 1: GATCGTCGGACTGTAGAACTC
DNA 2: TTGGCACCCGAGAATTCCA
modifications: constant regions annealed to DNA blockers; guide miR-122 5' phosphate
B4: ATGTTTTA (ssRNA)
RNA 1: B1 RNA 1 with G27A, C28U, C30U, C31U, C33U
RNA 2: UGGAGUGUGACAAUGGUGUUUG
DNA 1: GATCGTCGGACTGTAGAACTC
DNA 2: TTGGCACCCGAGAATTCCA
modifications: constant regions annealed to DNA blockers; guide miR-122 5' phosphate
B5: ATGTCTTA (ssRNA)
RNA 1: B1 RNA 1 with G27A, C28U, C30U, C33U
RNA 2: UGGAGUGUGACAAUGGUGUUUG
DNA 1: GATCGTCGGACTGTAGAACTC
DNA 2: TTGGCACCCGAGAATTCCA
modifications: constant regions annealed to DNA blockers; guide miR-122 5' phosphate
B6: GTGCCCCA (ssRNA)
RNA 1: B1 RNA 1 with C28U, U32C
RNA 2: UGGAGUGUGACAAUGGUGUUUG
DNA 1: GATCGTCGGACTGTAGAACTC
DNA 2: TTGGCACCCGAGAATTCCA
modifications: constant regions annealed to DNA blockers; guide miR-122 5' phosphate
B7: GTGCTTCG (ssRNA)
RNA 1: B1 RNA 1 with C28U, C31U, A34G
RNA 2: UGGAGUGUGACAAUGGUGUUUG
DNA 1: GATCGTCGGACTGTAGAACTC
DNA 2: TTGGCACCCGAGAATTCCA
modifications: constant regions annealed to DNA blockers; guide miR-122 5' phosphate
B8: GCGCCCCG (ssRNA)
RNA 1: B1 RNA 1 with U32C, A34G
RNA 2: UGGAGUGUGACAAUGGUGUUUG
DNA 1: GATCGTCGGACTGTAGAACTC
DNA 2: TTGGCACCCGAGAATTCCA
modifications: constant regions annealed to DNA blockers; guide miR-122 5' phosphate
B9: ACACTCTG (ssRNA)
RNA 1: B1 RNA 1 with G27A, G29A, C31U, U32C, C33U, A34G
RNA 2: UGGAGUGUGACAAUGGUGUUUG
DNA 1: GATCGTCGGACTGTAGAACTC
DNA 2: TTGGCACCCGAGAATTCCA
modifications: constant regions annealed to DNA blockers; guide miR-122 5' phosphate
B10: ACGCTCTG (ssRNA)
RNA 1: B1 RNA 1 with G27A, C31U, U32C, C33U, A34G
RNA 2: UGGAGUGUGACAAUGGUGUUUG
DNA 1: GATCGTCGGACTGTAGAACTC
DNA 2: TTGGCACCCGAGAATTCCA
modifications: constant regions annealed to DNA blockers; guide miR-122 5' phosphate
B11: GTGCCTTA (ssRNA)
RNA 1: B1 RNA 1 with C28U, C33U
RNA 2: UGGAGUGUGACAAUGGUGUUUG
DNA 1: GATCGTCGGACTGTAGAACTC
DNA 2: TTGGCACCCGAGAATTCCA
modifications: constant regions annealed to DNA blockers; guide miR-122 5' phosphate
B12: ATACTCCA (ssRNA)
RNA 1: B1 RNA 1 with G27A, C28U, G29A, C31U, U32C
RNA 2: UGGAGUGUGACAAUGGUGUUUG
DNA 1: GATCGTCGGACTGTAGAACTC
DNA 2: TTGGCACCCGAGAATTCCA
modifications: constant regions annealed to DNA blockers; guide miR-122 5' phosphate
B13: GTGCCTCA (ssRNA)
RNA 1: B1 RNA 1 with C28U
RNA 2: UGGAGUGUGACAAUGGUGUUUG
DNA 1: GATCGTCGGACTGTAGAACTC
DNA 2: TTGGCACCCGAGAATTCCA
modifications: constant regions annealed to DNA blockers; guide miR-122 5' phosphate
B14: GTGTCTCA (ssRNA)
RNA 1: B1 RNA 1 with C28U, C30U
RNA 2: UGGAGUGUGACAAUGGUGUUUG
DNA 1: GATCGTCGGACTGTAGAACTC
DNA 2: TTGGCACCCGAGAATTCCA
modifications: constant regions annealed to DNA blockers; guide miR-122 5' phosphate
B15: ACATTTTA (ssRNA)
RNA 1: B1 RNA 1 with G27A, G29A, C30U, C31U, C33U
RNA 2: UGGAGUGUGACAAUGGUGUUUG
DNA 1: GATCGTCGGACTGTAGAACTC
DNA 2: TTGGCACCCGAGAATTCCA
modifications: constant regions annealed to DNA blockers; guide miR-122 5' phosphate
B16: GCGCTCCG (ssRNA)
RNA 1: B1 RNA 1 with C31U, U32C, A34G
RNA 2: UGGAGUGUGACAAUGGUGUUUG
DNA 1: GATCGTCGGACTGTAGAACTC
DNA 2: TTGGCACCCGAGAATTCCA
modifications: constant regions annealed to DNA blockers; guide miR-122 5' phosphate
B17: ACACCCCG (ssRNA)
RNA 1: B1 RNA 1 with G27A, G29A, U32C, A34G
RNA 2: UGGAGUGUGACAAUGGUGUUUG
DNA 1: GATCGTCGGACTGTAGAACTC
DNA 2: TTGGCACCCGAGAATTCCA
modifications: constant regions annealed to DNA blockers; guide miR-122 5' phosphate
B18: ACACCTTA (ssRNA)
RNA 1: B1 RNA 1 with G27A, G29A, C33U
RNA 2: UGGAGUGUGACAAUGGUGUUUG
DNA 1: GATCGTCGGACTGTAGAACTC
DNA 2: TTGGCACCCGAGAATTCCA
modifications: constant regions annealed to DNA blockers; guide miR-122 5' phosphate
B19: GCACCCCG (ssRNA)
RNA 1: B1 RNA 1 with G29A, U32C, A34G
RNA 2: UGGAGUGUGACAAUGGUGUUUG
DNA 1: GATCGTCGGACTGTAGAACTC
DNA 2: TTGGCACCCGAGAATTCCA
modifications: constant regions annealed to DNA blockers; guide miR-122 5' phosphate

AGO2 T357M, sequence (Q9UKV8 whole entry T357M/S387D/S824A/S828D/S831D/S834A): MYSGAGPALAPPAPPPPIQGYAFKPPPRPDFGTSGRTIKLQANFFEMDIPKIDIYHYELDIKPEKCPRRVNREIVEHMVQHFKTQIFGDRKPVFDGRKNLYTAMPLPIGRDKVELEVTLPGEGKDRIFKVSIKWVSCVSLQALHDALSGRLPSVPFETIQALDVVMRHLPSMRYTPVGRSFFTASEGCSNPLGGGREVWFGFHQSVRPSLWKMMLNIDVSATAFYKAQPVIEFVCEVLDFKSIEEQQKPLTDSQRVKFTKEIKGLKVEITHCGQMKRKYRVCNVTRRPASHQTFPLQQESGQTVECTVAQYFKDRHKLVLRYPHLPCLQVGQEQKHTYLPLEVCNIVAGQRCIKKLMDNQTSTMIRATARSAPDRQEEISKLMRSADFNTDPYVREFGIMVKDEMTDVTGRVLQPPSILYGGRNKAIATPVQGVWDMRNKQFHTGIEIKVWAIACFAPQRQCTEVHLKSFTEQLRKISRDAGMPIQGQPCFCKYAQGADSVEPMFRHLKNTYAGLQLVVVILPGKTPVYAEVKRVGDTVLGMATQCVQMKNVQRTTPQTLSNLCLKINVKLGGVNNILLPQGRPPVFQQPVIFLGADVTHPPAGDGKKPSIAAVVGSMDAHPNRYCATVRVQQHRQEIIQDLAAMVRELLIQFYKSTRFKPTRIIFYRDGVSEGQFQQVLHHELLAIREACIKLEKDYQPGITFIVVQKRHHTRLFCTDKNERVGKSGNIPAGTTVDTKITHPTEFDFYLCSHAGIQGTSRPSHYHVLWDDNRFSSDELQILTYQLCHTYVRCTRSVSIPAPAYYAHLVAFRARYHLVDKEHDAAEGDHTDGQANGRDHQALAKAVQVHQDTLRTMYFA
AGO2 L192P, sequence (Q9UKV8 whole entry L192P/S387D/S824A/S828D/S831D/S834A): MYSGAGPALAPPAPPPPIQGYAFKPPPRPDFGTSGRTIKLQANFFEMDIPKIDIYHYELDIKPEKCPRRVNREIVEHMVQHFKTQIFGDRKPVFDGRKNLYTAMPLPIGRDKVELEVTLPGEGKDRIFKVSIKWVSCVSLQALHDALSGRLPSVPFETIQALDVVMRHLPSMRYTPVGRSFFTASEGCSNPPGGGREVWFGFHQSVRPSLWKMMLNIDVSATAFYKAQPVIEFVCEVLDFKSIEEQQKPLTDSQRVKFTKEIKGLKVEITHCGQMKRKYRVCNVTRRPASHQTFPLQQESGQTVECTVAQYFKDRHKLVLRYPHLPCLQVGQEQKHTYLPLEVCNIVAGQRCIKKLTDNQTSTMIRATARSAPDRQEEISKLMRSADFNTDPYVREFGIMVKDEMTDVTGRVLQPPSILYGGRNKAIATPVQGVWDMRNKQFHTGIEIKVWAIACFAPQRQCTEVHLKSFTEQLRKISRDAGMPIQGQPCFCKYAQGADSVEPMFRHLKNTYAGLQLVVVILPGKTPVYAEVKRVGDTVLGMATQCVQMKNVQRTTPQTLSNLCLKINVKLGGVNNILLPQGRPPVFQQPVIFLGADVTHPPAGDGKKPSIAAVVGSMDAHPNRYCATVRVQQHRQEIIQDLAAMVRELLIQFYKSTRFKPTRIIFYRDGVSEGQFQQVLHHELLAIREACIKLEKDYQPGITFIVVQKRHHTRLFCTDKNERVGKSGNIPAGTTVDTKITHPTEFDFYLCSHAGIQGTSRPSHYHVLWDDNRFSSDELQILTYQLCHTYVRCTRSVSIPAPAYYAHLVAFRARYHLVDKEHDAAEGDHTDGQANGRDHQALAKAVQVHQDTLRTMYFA
AGO2 A367P, sequence (Q9UKV8 whole entry A367P/S387D/S824A/S828D/S831D/S834A): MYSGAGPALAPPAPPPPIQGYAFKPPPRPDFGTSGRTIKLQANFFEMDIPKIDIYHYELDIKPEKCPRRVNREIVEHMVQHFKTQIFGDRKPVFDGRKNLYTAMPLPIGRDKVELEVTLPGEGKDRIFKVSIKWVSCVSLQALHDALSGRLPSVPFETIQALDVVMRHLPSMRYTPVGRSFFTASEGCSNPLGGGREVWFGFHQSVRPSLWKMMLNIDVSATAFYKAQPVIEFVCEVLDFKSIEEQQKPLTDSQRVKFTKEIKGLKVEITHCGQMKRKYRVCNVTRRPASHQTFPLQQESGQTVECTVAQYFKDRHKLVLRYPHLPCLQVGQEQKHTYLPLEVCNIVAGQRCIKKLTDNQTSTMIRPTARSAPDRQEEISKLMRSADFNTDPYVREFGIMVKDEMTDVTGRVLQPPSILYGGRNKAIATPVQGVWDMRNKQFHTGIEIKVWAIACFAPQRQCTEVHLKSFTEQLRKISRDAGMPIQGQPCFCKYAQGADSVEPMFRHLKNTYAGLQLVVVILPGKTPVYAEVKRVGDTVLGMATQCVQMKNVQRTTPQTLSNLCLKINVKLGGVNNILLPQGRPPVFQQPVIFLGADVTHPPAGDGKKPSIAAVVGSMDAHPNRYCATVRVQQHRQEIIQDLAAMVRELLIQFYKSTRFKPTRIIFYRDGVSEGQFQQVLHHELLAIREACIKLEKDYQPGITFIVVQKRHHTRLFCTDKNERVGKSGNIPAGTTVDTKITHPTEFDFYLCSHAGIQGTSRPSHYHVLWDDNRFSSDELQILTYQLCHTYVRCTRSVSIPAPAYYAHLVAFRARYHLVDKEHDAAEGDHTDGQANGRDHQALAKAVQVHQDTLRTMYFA
AGO2 WT (phosphosite mutant background), sequence (Q9UKV8 whole entry S387D/S824A/S828D/S831D/S834A): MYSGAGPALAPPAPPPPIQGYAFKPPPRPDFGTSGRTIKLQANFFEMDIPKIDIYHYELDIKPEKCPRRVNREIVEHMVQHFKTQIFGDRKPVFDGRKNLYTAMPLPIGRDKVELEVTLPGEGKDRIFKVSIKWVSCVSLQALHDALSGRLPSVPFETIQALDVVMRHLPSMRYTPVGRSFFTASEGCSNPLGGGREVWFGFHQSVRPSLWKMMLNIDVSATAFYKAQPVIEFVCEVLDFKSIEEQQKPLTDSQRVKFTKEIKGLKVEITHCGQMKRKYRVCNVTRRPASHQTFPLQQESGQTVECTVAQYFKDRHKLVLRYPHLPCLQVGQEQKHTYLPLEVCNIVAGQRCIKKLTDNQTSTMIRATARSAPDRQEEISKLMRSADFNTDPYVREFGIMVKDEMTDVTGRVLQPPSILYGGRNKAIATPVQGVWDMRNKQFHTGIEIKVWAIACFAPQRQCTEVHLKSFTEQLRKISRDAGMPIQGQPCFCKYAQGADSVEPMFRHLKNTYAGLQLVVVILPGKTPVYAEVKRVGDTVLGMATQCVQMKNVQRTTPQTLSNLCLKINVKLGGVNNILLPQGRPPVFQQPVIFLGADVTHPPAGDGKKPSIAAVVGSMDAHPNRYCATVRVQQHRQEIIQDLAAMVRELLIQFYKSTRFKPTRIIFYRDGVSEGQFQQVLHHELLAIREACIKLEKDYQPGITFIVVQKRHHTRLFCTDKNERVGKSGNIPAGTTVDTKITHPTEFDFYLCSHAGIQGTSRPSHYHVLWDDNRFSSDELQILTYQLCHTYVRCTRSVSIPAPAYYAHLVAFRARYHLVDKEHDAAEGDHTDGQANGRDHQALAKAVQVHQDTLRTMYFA

The first assay has as its target AGO2 WT (phosphosite mutant background) (Homo sapiens, UniProt Q9UKV8 1-859, S387D;S824A;S828D;S831D;S834A). As to the kind of experiment: RNA Bind-n-Seq (nitrocellulose filter binding and sequencing); miR-122 guide loaded in AGO2; 60 min incubation; 30 mM Tris pH 8.0, 100 mM potassium acetate, 2 mM magnesium acetate, 0.5 mM TCEP, 0.005% NP-40, 0.01 mg/ml yeast tRNA; 3 nM AGO2-miR-122, 100 nM RNA library; 60; high values mean tight binding. The settings on record: protein: recombinant; tags: His6 (N-terminal, pFastBac HTA). An outline of the steps: (§1)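 His-tagged AGO2 was expressed in Sf9 insect cells by baculovirus, loaded with a synthetic guide RNA, and purified by Ni-NTA and a biotinylated capture oligo. Bound RNA was extracted, reverse-transcribed, barcode-amplified and Illumina-sequenced. Fold enrichment is each sequence's read fraction divided by its input-library read fraction.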
In the case of B1, the binding signal was 0.131 fold enrichment over input.
On the same count and under the same terms, the same measure for B2: 0.123 fold enrichment over input.
For the molecule B3, the binding signal was 0.137 fold enrichment over input.
Still for that read-out and setting: the same measure for B4: 0.12 fold enrichment over input.
On to B5, for which the binding signal is 0.142 fold enrichment over input.
The same measure, in the same setting: the same measure for B6: 0.123 fold enrichment over input; for B7: 0.127 fold enrichment over input.
On the same count and under the same terms, the same measure for B8: 0.12 fold enrichment over input.
Same read-out and setting: the same measure for B9: 0.933 fold enrichment over input; for B10: 0.132 fold enrichment over input.
In the case of B11, the binding signal was 0.126 fold enrichment over input.
Still for that read-out and setting: the same measure for B12: 1.32 fold enrichment over input.
Still for that read-out and setting: the same measure for B13: 0.122 fold enrichment over input; for B14: 0.126 fold enrichment over input.
Same read-out and setting: the same measure for B15: 0.122 fold enrichment over input.
As for B16, the binding signal is 1.39 fold enrichment over input.
As for B17, the binding signal is 0.152 fold enrichment over input.
Same read-out and setting: the same measure for B18: 0.164 fold enrichment over input; for B19: 0.129 fold enrichment over input.

A further assay concerns the target AGO2 L192P (Homo sapiens, UniProt Q9UKV8 1-859, L192P;S387D;S824A;S828D;S831D;S834A). The description is as above. The settings on record: protein: recombinant; tags: His6 (N-terminal, pFastBac HTA). The gist of the method:
as §1
With B1, the binding signal was 0.523 fold enrichment over input.
Same read-out and setting: the same measure for B2: 0.483 fold enrichment over input; for B3: 0.603 fold enrichment over input.
Same read-out and setting: the figure for B4 is 0.492 fold enrichment over input; for B5 it is 0.569 fold enrichment over input.
On the same count and under the same terms, the same measure for B6: 0.464 fold enrichment over input; for B7: 0.455 fold enrichment over input; for B8: 0.438 fold enrichment over input.
Turning to B9, the binding signal is 0.807 fold enrichment over input.
With B10, the binding signal was 0.394 fold enrichment over input.
As for B11, the binding signal was 0.555 fold enrichment over input.
On to B12, for which the binding signal is 4.64 fold enrichment over input.
On the same count and under the same terms, the same measure for B13: 0.533 fold enrichment over input; for B14: 0.486 fold enrichment over input; for B15: 0.534 fold enrichment over input.
Still for that read-out and setting: the same measure for B16: 3.09 fold enrichment over input.
On the same count and under the same terms, the figure for B17 is 0.517 fold enrichment over input; for B18 it is 0.755 fold enrichment over input; for B19 it is 0.455 fold enrichment over input.

In the next assay the target is AGO2 A367P (Homo sapiens, UniProt Q9UKV8 1-859, A367P;S387D;S824A;S828D;S831D;S834A). The description is as above. The settings on record: protein: recombinant; tags: His6 (N-terminal, pFastBac HTA). The gist of the method:
as §1
Turning to B1, the binding signal is 0.233 fold enrichment over input.
On the same count and under the same terms, the same measure for B2: 0.182 fold enrichment over input; for B3: 0.333 fold enrichment over input.
Regarding B4, the binding signal is 0.247 fold enrichment over input.
Regarding B5, the binding signal is 0.399 fold enrichment over input.
Same read-out and setting: the same measure for B6: 0.227 fold enrichment over input; for B7: 0.192 fold enrichment over input.
Same read-out and setting: the figure for B8 is 0.18 fold enrichment over input; for B9 it is 0.794 fold enrichment over input.
Still for that read-out and setting: the figure for B10 is 0.169 fold enrichment over input; for B11 it is 0.217 fold enrichment over input; for B12 it is 6.04 fold enrichment over input.
In the case of B13, the binding signal was 0.232 fold enrichment over input.
Still for that read-out and setting: the same measure for B14: 0.222 fold enrichment over input.
As to B15, the binding signal was 0.209 fold enrichment over input.
On the same count and under the same terms, the same measure for B16: 4.35 fold enrichment over input; for B17: 0.259 fold enrichment over input; for B18: 0.475 fold enrichment over input.
As to B19, the binding signal was 0.21 fold enrichment over input.

Another assay addresses AGO2 T357M (Homo sapiens, UniProt Q9UKV8 1-859, T357M;S387D;S824A;S828D;S831D;S834A). The description is as above. The settings on record: protein: recombinant; tags: His6 (N-terminal, pFastBac HTA). An outline of the steps:
as §1
Turning to B1, the binding signal is 0.741 fold enrichment over input.
On the same count and under the same terms, the same measure for B2: 0.67 fold enrichment over input; for B3: 0.66 fold enrichment over input.
Same read-out and setting: the figure for B4 is 0.607 fold enrichment over input; for B5 it is 0.646 fold enrichment over input; for B6 it is 0.677 fold enrichment over input.
On to B7, for which the binding signal is 0.624 fold enrichment over input.
On the same count and under the same terms, the figure for B8 is 0.745 fold enrichment over input; for B9 it is 0.868 fold enrichment over input; for B10 it is 0.539 fold enrichment over input.
On the same count and under the same terms, the figure for B11 is 0.801 fold enrichment over input; for B12 it is 1.16 fold enrichment over input; for B13 it is 0.687 fold enrichment over input.
As to B14, the binding signal is 0.585 fold enrichment over input.
As to B15, the binding signal was 0.598 fold enrichment over input.
With B16, the binding signal was 0.905 fold enrichment over input.
Same read-out and setting: the same measure for B17: 0.517 fold enrichment over input.
Same read-out and setting: the same measure for B18: 0.721 fold enrichment over input; for B19: 0.634 fold enrichment over input.

In another assay the target is AGO2 F182del (Homo sapiens, UniProt Q9UKV8 1-859, S387D;S824A;S828D;S831D;S834A;del182-182). The description is as above. The settings on record: protein: recombinant; tags: His6 (N-terminal, pFastBac HTA). An outline of the steps: as §1
AGO2 F182del, sequence (Q9UKV8 other isoform, or with tags, fused parts or gaps S387D;S824A;S828D;S831D;S834A;del182-182): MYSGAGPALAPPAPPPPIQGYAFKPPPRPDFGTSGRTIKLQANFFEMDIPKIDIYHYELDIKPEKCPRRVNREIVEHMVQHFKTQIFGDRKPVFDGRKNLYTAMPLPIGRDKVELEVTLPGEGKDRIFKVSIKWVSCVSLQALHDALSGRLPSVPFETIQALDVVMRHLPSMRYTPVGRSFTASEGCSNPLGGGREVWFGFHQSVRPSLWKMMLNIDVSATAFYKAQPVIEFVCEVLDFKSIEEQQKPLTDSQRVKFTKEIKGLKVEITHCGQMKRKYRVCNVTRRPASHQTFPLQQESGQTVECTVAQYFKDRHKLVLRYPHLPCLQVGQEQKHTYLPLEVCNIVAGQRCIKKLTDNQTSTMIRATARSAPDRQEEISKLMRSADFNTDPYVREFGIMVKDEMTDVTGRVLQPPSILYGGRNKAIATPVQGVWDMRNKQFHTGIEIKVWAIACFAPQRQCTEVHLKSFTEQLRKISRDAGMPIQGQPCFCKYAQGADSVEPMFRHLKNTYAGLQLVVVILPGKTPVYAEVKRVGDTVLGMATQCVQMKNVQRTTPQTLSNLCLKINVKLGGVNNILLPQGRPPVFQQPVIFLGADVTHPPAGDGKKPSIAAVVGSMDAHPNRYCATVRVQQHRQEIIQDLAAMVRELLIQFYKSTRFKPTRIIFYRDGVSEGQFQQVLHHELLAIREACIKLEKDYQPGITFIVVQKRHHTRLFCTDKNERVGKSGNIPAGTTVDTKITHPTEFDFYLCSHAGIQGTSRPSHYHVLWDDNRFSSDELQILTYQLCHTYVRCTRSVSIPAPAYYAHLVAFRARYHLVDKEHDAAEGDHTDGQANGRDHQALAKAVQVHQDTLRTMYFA
With B1, the binding signal is 0.304 fold enrichment over input.
Still for that read-out and setting: the figure for B3 is 0.976 fold enrichment over input; for B4 it is 0.21 fold enrichment over input; for B5 it is 0.57 fold enrichment over input.
Same read-out and setting: the figure for B6 is 0.158 fold enrichment over input; for B9 it is 2.4 fold enrichment over input.
Still for that read-out and setting: the same measure for B10: 0.149 fold enrichment over input; for B12: 8.59 fold enrichment over input; for B13: 0.326 fold enrichment over input.
In the case of B14, the binding signal was 0.387 fold enrichment over input.
The same measure, in the same setting: the same measure for B15: 0.359 fold enrichment over input.
Same read-out and setting: the same measure for B16: 7.66 fold enrichment over input.
On the same count and under the same terms, the figure for B17 is 0.82 fold enrichment over input; for B18 it is 1.89 fold enrichment over input.
In the case of B19, the binding signal is 0.203 fold enrichment over input.
